Measured values taken from article PMC12136788.
The full ranking holds about 5,800 sequences; the median of “enrichment r” is about 0.68, and the highest 2% start at about 11. These entries were drawn from the full list.

B1: chr2:111862450:111862553:-|CDS|ENSG00000153107|unk|FALSE|unique (ssRNA)
RNA: GGGAGUUCUACAGUCCGACGAUCUCUUUUUCAGGGGUGCAAAGGUUCAACAUUUCAAGCCAUAAUCAGUCUCCAAAGAGACAUAGUAUUUCUCAUUCUCCAAAUAGUAAUUCUAAUGGCUCCUUUCUUGCACCAGAAACGGAGCAACAGAGGAUUGAGCAUCA
B2: chr7:83961326:83961382:-|CDS_3pUTR|ENSG00000075213|msi1_unk|FALSE|overlapping (ssRNA)
RNA: GGGAGUUCUACAGUCCGACGAUCAAACAGGAGGACCCACGAAUUUGAGAGGGCACCCAGGAGUGUCUGAGCUGCAUUACCUCUAGAAACCUCAAACAAGUAGAAACUUGCCUAGACAAUAACUGGAAAAACAAAUGCAAUAUACAACAGAGGAUUGAGCAUCA
B3: ENSG00000124766:be:win_3951|3pUTR|ENSG00000124766|bound_else_gene|NA|bound_elsewhere_windowed (ssRNA)
RNA: GGGAGUUCUACAGUCCGACGAUCGUUUGGGGGAAAAAAAAGAAAAAAUCAUGCCAGCUAAUCAUGUCAAGUUCACUGCCUGUCAGAUUGUUGAUAUAUACCUUCUGUAAAUAACUUUUUUUGAGAAGGAAAUAAAAUCAGCUGCAACAGAGGAUUGAGCAUCA
B4: chr17:29262523:29262623:-|3pUTR|ENSG00000108256|msi1_unk|FALSE|overlapping (ssRNA)
RNA: GGGAGUUCUACAGUCCGACGAUCACUUUGACUGAUAUUGUAAUUUUCAAAUGUAUAAUAUGUUUACAGAUGUGCCCUGCAUUUAGUCUGCCUUGUUCCUAUUUUGAUUUUUGUUGAGUCUCCUGCCUGCUUGCCAAAAGCUAGCAACAGAGGAUUGAGCAUCA
B5: chrX:149581652:149582231:-|three_prime_utr|ENSG00000267978|control|control|control (ssRNA)
RNA: GGGAGUUCUACAGUCCGACGAUCCAAAUGUUCUUUUAAUGGUCAGUUUAAUGAACUUCACCAUCGAAGUUAAUGAAUGACAGUAGUCACACAUAUUGCUGUUUAUGUUAUUUAGGAGUAAGAUUCUUGCUUUUGAGUCACAUGCAACAGAGGAUUGAGCAUCA
B6: chr15:48879495:48879609:+|3pUTR|ENSG00000255302|msi1|total|mutant (ssRNA)
RNA: GGGAGUUCUACAGUCCGACGAUCGACACUAAAUGUGUGUGAAUGUACAAAGAAAACAAACCAUUGCUUAUGCUGUUAUAUACCCGAGAAAUUUUGUUUUGCUUGCUGUUUUAACUUGACAGAUGAAGGACUUCCGUUGAACUUCAACAGAGGAUUGAGCAUCA
B7: chr16:87831719:87831834:-|3pUTR|ENSG00000103257|msi1_unk|FALSE|overlapping (ssRNA)
RNA: GGGAGUUCUACAGUCCGACGAUCCCUGCGUUUGGAGGCCCCUGGGCUCUCACCCAGUCCCCACCCGCCUGCAGAGAGGGAACUAGGGCACCCCUUGUUUCUGUUGUUCCCGUGAAUUUUUUUCGCUAUGGGAGGCAGCCGAGGCAACAGAGGAUUGAGCAUCA
B8: chr8:93925380:93925481:+|3pUTR|ENSG00000164951|msi1|total|mutant (ssRNA)
RNA: GGGAGUUCUACAGUCCGACGAUCAUUUAUUUCUAAAUGUUUUGACUGGGCAUUUUUCUUUUAAUGAAAUAUGUGGACUGCUCCCGCAAACCCUAUUUUCAGCUACUAUUUGAAUAUUCUUGAACACCACCACUGAAGAGUUUCCAACAGAGGAUUGAGCAUCA
B9: chr14:88572724:88572825:+|CDS|ENSG00000100722|unk|FALSE|unique (ssRNA)
RNA: GGGAGUUCUACAGUCCGACGAUCGUGACACUUACAUAUGGUUCUUCUCGCCCUUCUAUUGAAAUUUAUCGACCACCUGCAAGUAGAAAUGCAGAUAGUGGUGUUCAUUUAAACAGGUUGCAAUUUCAACAGCAGCAGAAUAGUCAACAGAGGAUUGAGCAUCA
B10: chr17:42200006:42200107:-|3pUTR|ENSG00000173757|unk|FALSE|unique (ssRNA)
RNA: GGGAGUUCUACAGUCCGACGAUCAAGCUGCCGUUUGCCUUGGCUUGGUUUCAUACACUGAUUUAUUUUUCUAUGCCAGGCAGUAGAGUCUCUCUGCCUCUGAGGAGCAGGCUACCCGCAUCCCACUCAGCCCCUCCCUACCCCCAACAGAGGAUUGAGCAUCA
B11: ENSG00000087269:stop:overlap|stop_codon|ENSG00000087269|stop_codon|NA|stop_codon (ssRNA)
RNA: GGGAGUUCUACAGUCCGACGAUCGGCUGGCUGGUCUCGAAUUCCCGACCUCAGGUAAUCCACCUGCCUUGGCCCCCCAAUUAUAGGUGUGAGCCACAGCACCCAGCCAAAAAAGUAAUUUUUUUUAGAGUAAUAAUGCUAUAACAACAGAGGAUUGAGCAUCA
B12: chr5:41382290:41382405:-|CDS|ENSG00000182836|unk|total|mutant (ssRNA)
RNA: GGGAGUUCUACAGUCCGACGAUCGGCCAAAAAGCUCAUGCGGAAAUGGUCCGCCACUCAGACAAUGAAUUUUACUGGCCAGCCCGGAGCUGGAAUUCGUUAUUUUGAUCUUCGAAUUUCCACCAAGCCCAGAGACCCCGACAACAACAGAGGAUUGAGCAUCA
B13: chr1:71064632:71064733:-|3pUTR|ENSG00000132485|msi1|total|mutant (ssRNA)
RNA: GGGAGUUCUACAGUCCGACGAUCGCUAAGACAGGAUUACCCCGGCUUGCCUGAACUUUGGGCAUGGAAGAAAGACUGGAAACCCGUUGGAAACAACAUACUUAUGGAAAAGAAAGUCAGCCUUUUUAUGCUGUUAACAGAUGUCAACAGAGGAUUGAGCAUCA
B14: chr1:183142599:183142700:+|CDS|ENSG00000135862|msi1|FALSE|unique (ssRNA)
RNA: GGGAGUUCUACAGUCCGACGAUCAACGAGAUUGAAGGCACCCUAAACAAAGCCAAAGAUGAAAUGAAGGUCAGCGAUCUUGAUAGGAAAGUGUCUGACCUGGAGAAUGAAGCCAAGAAGCAGGAGGCUGCCAUCAUGGACUAUCAACAGAGGAUUGAGCAUCA
B15: chr1:23091194:23091296:-|CDS|ENSG00000169641|unk|FALSE|unique (ssRNA)
RNA: GGGAGUUCUACAGUCCGACGAUCCUCCAGAAGGACCCAAAGUAGCCUCACUGUGUCAGAGGUGCUUACCCGUCGGAAUCGGGUAGGAGACACCAUCACUGUCGCAGCCUGGAACCACUCAGCAAGCAUGGUGAGUUCCAGCCUCAACAGAGGAUUGAGCAUCA
B16: ENSG00000160209:stop:overlap|stop_codon|ENSG00000160209|stop_codon|NA|stop_codon (ssRNA)
RNA: GGGAGUUCUACAGUCCGACGAUCCCUUGACCUCCUGGGCUGAAGCAAUCUUUCUGCCUCCACCUCCCGAGUGGCUGGGACUAUAGUUGUGCACCAGCACGCCCACCUCCUGCCCAGGGUUGUUACUGGGGUGGUCACGUGGGCCAACAGAGGAUUGAGCAUCA
B17: chr1:212100457:212100572:+|CDS|ENSG00000143476|unk|FALSE|unique (ssRNA)
RNA: GGGAGUUCUACAGUCCGACGAUCAGAAGAGGCUCUGUCUCCUCCGUCUCUCCCAAGCCACCUUCAUCUUUCAAGAUGUCGAUUAGAAACUGGGUGACCCGAACACCUUCCUCAUCACCACCCAUCACUCCACCUGCUUCGGAGCAACAGAGGAUUGAGCAUCA
B18: chr20:63196482:63196583:-|3pUTR|ENSG00000149658|msi1|total|mutant (ssRNA)
RNA: GGGAGUUCUACAGUCCGACGAUCUGAUUUUUGCCCAGAUGGAUCUGCAUUUAUUUGUACUUUUUCUAUGUAUUAUAAUCCUGCCGAAGUCACUAAUAAAGGAGUAUUUUUUUUGUCAGCUUAUCAAUCAGACUGAUCUAAUGUCAACAGAGGAUUGAGCAUCA
B19: chr16:55506527:55506628:+|3pUTR|ENSG00000087245|msi1|FALSE|unique (ssRNA)
RNA: GGGAGUUCUACAGUCCGACGAUCUAUCAGUUUUAAUGCUACUACUAACAAUGAACAGUAACAAUAAUAUCCCCCUCAAUUAAUAGAGUGCUUUCUAUGUGCAAGGCACUUUUCACGUGUCACCUAUUUUAACCUUUCCAACCACAACAGAGGAUUGAGCAUCA
B20: ENSG00000107863:be:win_4351|CDS|ENSG00000107863|bound_else_gene|NA|bound_elsewhere_windowed (ssRNA)
RNA: GGGAGUUCUACAGUCCGACGAUCCACAAUGAUACUAAAGAGGAGUCCAAAAAAGAAAGUGAGACACUGGGCAGAAAACAGAAGAUCAUCAUUGCCAAAGAAAACAGCACUAGGAAAGACCCCAGCACGACAAAAGAUGAAAAGCAACAGAGGAUUGAGCAUCA
B21: chr13:42886387:42888493:-|three_prime_utr|ENSG00000133106|control|control|control (ssRNA)
RNA: GGGAGUUCUACAGUCCGACGAUCCAUAUUUAAUCUCUACUGCCAGGGAAAUGCUACAUUAUUUUUCUAAUUGGAAGUAUAAUUAGAGUGAUGUUGGUAGGGUAGAAAAAGAGGGAGUCACUUGAUGCUUUCAGGUUAAUCAGACAACAGAGGAUUGAGCAUCA
B22: chr4:143221337:143221438:+|3pUTR|ENSG00000170185|unk|FALSE|unique (ssRNA)
RNA: GGGAGUUCUACAGUCCGACGAUCUUGAAAGGUAAUAGAUUUUCCAGAAGUAAAAUCUGAUGGUUCUAAAUCAAUCAAUGUGAUAGUUCAUUUUUAACUCUUAGAAGAAUUCAGAGGAAAUUAACCCAGCUAAGUAAAAAAUCUCAACAGAGGAUUGAGCAUCA

molecular target: T1, UNK ZnF1-6 (called full-length) (human, UniProt Q9C0B0 30-357); test: nsRBNS (natural sequence RNA bind-n-seq); RBNS binding buffer (assumed for nsRBNS): 25 mM Tris pH 7.5, 150 mM KCl, 3 mM MgCl2, 0.01% Triton X-100, 500 ug/ml BSA, 20 U/ml SUPERase-In, 4 C; UNK is unkempt and MSI1 is Musashi-1; names of the RNAs are library labels; protein concentration not given here; high values mean tight binding
T1 sequence: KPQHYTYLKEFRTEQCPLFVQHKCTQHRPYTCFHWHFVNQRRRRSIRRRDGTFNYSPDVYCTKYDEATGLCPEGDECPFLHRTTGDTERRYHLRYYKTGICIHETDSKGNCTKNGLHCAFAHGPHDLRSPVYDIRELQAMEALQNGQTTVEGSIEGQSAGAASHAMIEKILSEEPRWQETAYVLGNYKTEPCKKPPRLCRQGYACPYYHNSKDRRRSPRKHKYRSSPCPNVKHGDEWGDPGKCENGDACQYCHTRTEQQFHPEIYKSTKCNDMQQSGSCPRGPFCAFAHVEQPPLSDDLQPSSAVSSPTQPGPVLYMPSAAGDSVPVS

Binder	binding signal [enrichment R]
B1	1.49
B2	0.962
B3	0.788
B4	0.807
B5	0.441
B6	0.453
B7	0.701
B8	0.657
B9	0.593
B10	0.936
B11	0.968
B12	0.445
B13	0.548
B14	0.678
B15	0.389
B16	0.427
B17	0.772
B18	0.665
B19	0.763
B20	0.687
B21	0.481
B22	0.783
